Results taken from PubChem BioAssay (Tox21).
Inconclusive results are not listed. Where a call stands in place of a potency, no number is given. Unmarked numbers belong to inactive results. Active and inactive are the calls of the source. The call rests on the fitted dose curve; in most records, active means well fitted activation curve with a large enough effect in the repeat runs; inconclusive means weak or mixed curves; inactive means flat fitted curve, though single readings scatter.
Potency means the concentration at half of the fitted maximal effect.

Experiment: A CellTox Green Cytotoxicity Assay to monitor cytotoxicity in HepG2 cells - 40 hour (AID 1224879); further: nearly all actives have a fitted effect of over 40% in size
Settings: CellTox Green fluorescence; series mostly up to 76.8 µM
Source text: National Center for Advancing Translational Sciences [NCATS]
NIH Chemical Genomics Center [NCGC]
U.S. Environmental Protection Agency [EPA]
National Institutes of Environmental Health Sciences [NIEHS]
National Toxicology Program [NTP]
Cell-based models are critical for drug discovery. Determining the natural cytotoxic effects resulting from test compounds is an essential research activity. A CellTox Green Cytotoxicity Assay to monitor cytotoxicity in real time of continues cell culture during 40 hours of the compound treatment was used to screen Tox21 10K library compounds in HepG2 cells. CellTox Green Cytotoxicity Assay is a nonlytic, homogeneous, biofluorescent method to measure cytotoxicity in cell culture after experimental manipulation. The assay system uses a proprietary asymmetric cyanine dye that is excluded from viable cells but preferentially stains the dead cell's DNA. […] Viable cells produce no appreciable increases in fluorescence. Therefore, the fluorescence signal produced by the binding interaction with dead cell DNA is proportional to cytotoxicity.
The mixture of HepG2 cell suspension and reagents were dispensed at 600cells/6 ul/well in 1536-well tissue culture treated black solid bottom plates using a Multidrop dispenser. After the assay plates were incubated at a 37 C/5% CO2 incubator for 5 hours, 23 nL of compounds dissolved in DMSO, positive and negative controls was transferred to the assay plate by a pintool work station. The plates were incubated at 37 C for 40 hours. The fluorescence intensity were measured at 0h, 8h, 16h, 24h, 32h and 40h time points using ViewLux plate reader during compound treatment.
With `CO[Si](OC)(OC)OC` the Potency was “inactive”. In the case of `C=CC(=O)N1CCOCC1`, the Potency is reported as “inactive”. For `O=C(O)c1ccccc1S`, the Potency was “inactive”. In the case of `O=C(O)c1ccc[n+]([O-])c1`, the Potency is reported as “inactive”. For `O=C(O)C(O)[C@H](O)[C@@H](O)[C@H](O)[C@H](O)CO` (stereo not given in full), the Potency was “inactive”. In the case of `C#CC(O)C(CC)CCCC` (stereo not given), the Potency is reported as “inactive”. For `N#CC1(O)CCCCC1`, the Potency was “inactive”. For `COC(C(=O)O)c1ccccc1` (stereo not given), the Potency was “inactive”. For `C=C(C)C(=O)OCCC(C)OC(=O)C(=C)C` (stereo not given), the Potency was “inactive”. With `O=C(O)CCNC(=O)c1ccc(N=Nc2ccc(O)c(C(=O)O)c2)cc1` the Potency was “inactive”. With `Nc1ccc2cc(S(=O)(=O)O)ccc2c1` the Potency was “inactive”. In the case of `Cc1ccc(Nc2ccc(O)c3c2C(=O)c2ccccc2C3=O)cc1`, the Potency is reported as “inactive”. For `COC(=O)CCCC(=O)O`, the Potency was “inactive”. In the case of `CCCCCC[C@@H](CCC)C(=O)O`, the Potency is reported as “inactive”. For `NC(=S)Nc1cccc2ccccc12`, the cytotoxicity increase was 2.43% [at 6.97 µM]. With `COC(=O)C1=C(C)NC(C)=C(C(=O)OCC(C)=O)C1c1ccccc1[N+](=O)[O-]` (stereo not given) the Potency was “inactive”. `C1CCCCCCCCCCC1` gave a cytotoxicity increase of -12.7% [at 15.8 µM]. For `CCC(C)(C)C1CCC(OC)CC1` (stereo not given), the Potency was “inactive”. For `N#CCN(CC#N)CCN(CC#N)CC#N`, the Potency was “inactive”. With `CC(C)COC(=O)c1ccccc1O` the Potency was “inactive”. For `COc1ccc(NC(C)=O)cc1`, the Potency was “inactive”. For `[O-][N+](=Nc1ccccc1)c1ccccc1`, the Potency was “inactive”. In the case of `CC(C)COC(=O)C(C)C`, the Potency is reported as “inactive”. In the case of `CCCC(C)C(=O)O` (stereo not given), the Potency is reported as “inactive”. With `O=C(O)Cc1cc(I)c(Oc2cc(I)c(O)c(I)c2)c(I)c1` the Potency was “inactive”. With `CN(C)C(=O)C(CCN1CCC(O)(c2ccc(Cl)cc2)CC1)(c1ccccc1)c1ccccc1` the Potency was 23.9 µM (active). In the case of `CCN1CCCC1CNC(=O)c1cc(S(N)(=O)=O)ccc1OC` (stereo not given), the Potency is reported as 43.6 µM (active). With `CCC(=O)c1cccc(Cl)c1` the Potency was “inactive”. For `CCCCCCCCCCCCCCCCCCOCC(O)CO` (stereo not given), the Potency was “inactive”. With `COc1cccc(OC)c1` the Potency was “inactive”. In the case of `COC(=O)CCCCCCCCC(=O)OC`, the Potency is reported as “inactive”. With `CCN(CC)C(=O)c1ccc(O)c(OC)c1` the Potency was “inactive”. For `Nc1ccn(C2CO[C@H](CO)O2)c(=O)n1` (stereo not given in full), the Potency was 7.56 µM (active). In the case of `CCN1CCN(c2cc3c(cc2F)c(=O)c(C(=O)O)cn3C2CC2)CC1`, the Potency is reported as “inactive”. In the case of `Nc1[nH]c(=O)ncc1F`, the Potency is reported as “inactive”. For `O=[N+]([O-])c1ccc(Oc2ccc([N+](=O)[O-])cc2)cc1`, the Potency was “inactive”. For `Oc1ccc2c(c1)OC[C@@H](N1CCC(O)(c3ccc(F)cc3)CC1)[C@H]2O`, the Potency was “inactive”. In the case of `Cn1ccc2cc3c(cc21)CCN3C(=O)Nc1cccnc1`, the cytotoxicity increase is reported as -12.1% [at 15.8 µM]. For `CSc1nc(NC2CC2)nc(NC(C)(C)C)n1`, the Potency was “inactive”. In the case of `O=c1[nH]c2ccccc2c(=O)n1CCCl`, the Potency is reported as “inactive”.
